# High-throughput results as filed in PubChem BioAssay.
# An excerpt weighted towards active compounds, which were near 2.6% of everything screened.
# S2 tox: Viability Counterscreen for Primary qHTS for Inhibitors of ATXN expression; S2 cells (HEK-293 line with an ATXN2-luciferase reporter) viability, CellTiter-Fluor protease fluorescence, 24 h; Potency, µM (series often up to 56.7 µM), most hits filed as cytotoxic; actives 0.49% (n = 400,000); AID 651635, 2014; further: potency means the concentration at half of the fitted maximal effect; nearly all actives have a fitted effect of over 40% in size
# Giardia killer: Small Molecules that selectively kill Giardia lamblia: qHTS; Giardia lamblia trophozoite viability; activity change, % at 7.66 µM, hits read low; actives 0.15% (n = 340,000); in the data active means activity change below about -80%; inconclusive means between about -30% and that limit;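 further: parasites exposed to compound for two days anaerobically before the ATP read; on the % scale 0 is the no-effect control and ±100 the full control effect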
#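 Killing of trophozoites was scored by loss of ATP luminescence after a 48 hrs anaerobic exposure to compounds at 37 deg C, using 100 cells per well.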
# ATXN2 expr inh: Primary qHTS for Inhibitors of ATXN expression. HEK-293 ATXN2-luciferase reporter, luminescence, 24 h. actives 0.72% (n = 360,000). Potency, µM (series often up to 57 µM), without a hit: at the highest dose activity change, negative = inhibition, most hits filed as inhibitors; further: potency means the concentration at half of the fitted maximal effect; on the % scale 0 is the no-effect control and ±100 the full control effect; nearly all actives have a fitted effect of over 55% in size
#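 ATXN2-luciferase reporter cells (luciferase flanked by upstream and downstream ATXN2 gene portions) were treated 24 h at 37 °C with compounds at up to 57 uM. SteadyGlo luminescence gave expression; GF-AFC fluorescence gave viability.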
# uPA surface inh: qHTS for Inhibitors of Cell Surface uPA Generation; cell surface uPA generation assay, qHTS; AID 540303, 2011; Potency, µM (top dose mostly 38.3 µM), without a hit: top-dose activity change, negative = inhibition, actives largely listed as inhibitors; actives 0.31% (n = 330,000); active means well fitted inhibition curve with a large enough effect; inconclusive means small, poorly fitted or top-dose-only effect; inactive means no such curve, though single readings can be large or run the other way; tested in mouse RAW 264.7 cells; further: potency means the concentration at half of the fitted maximal effect; on the % scale 0 is the no-effect control and ±100 the full control effect; nearly all actives have a fitted effect of over 55% in size
# HepG2 tox: qHTS for Inhibitors of TGF-b: Cytotox Counterscreen | HepG2 CAGA-GFP viability, ATP luminescence, 18 h | Potency, µM (doses to about 46.1 µM), without a hit: at the highest dose activity change, negative = cytotoxicity, most hits filed as cytotoxic | actives 0.76% (n = 410,000); further: potency means the concentration at half of the fitted maximal effect
#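 CellTiter-Glo luminescence gave cytotoxicity after 18 hours at 37 degrees C. The cells were HepG2 CAGA-GFP in 1% FBS DMEM, stimulated with 500 pg/mL TGF-beta after compound addition. %Activity was normalised to no-cell wells (complete cell-killing) and DMSO (no toxicity), and curves were fitted and classified.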
# TGFb inhibitor: qHTS for Inhibitors of TGF-b; actives 1.2% (n = 410,000); HepG2 CAGA-GFP TGF-b/SMAD3 reporter, GFP fluorescence, 18 h; TGF-beta stimulated, 500 pg/mL final; Potency, µM (series often up to 46.1 µM), without a hit: at the top dose activity, negative = inhibition, most hits filed as inhibitors; further: potency means the concentration at half of the fitted maximal effect; on the % scale 0 is the no-effect control and ±100 the full control effect; nearly all actives have a fitted effect of over 65% in size
#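 Smad-responsive CAGA-GFP expression was quantified in HEPG2 cells exposed to compounds and 500 pg/mL final TGF-beta for 18 h at 37 degrees C; unstimulated wells defined full inhibition.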
# * marks the source's active call; other numbers are inactive results; i = inactive; ? = inconclusive; · = no result given; ! = not confirmed by another sample; [ ] = remark or other dose. Unless noted, the call rests on the fitted dose curve; in most records, active means well fitted curve in the direction sought with a large enough effect; inconclusive means small, poorly fitted or top-dose-only effect, or another doubt; inactive means no such curve, though single readings can be large; an effect the other way counts as inactive or inconclusive.
SMILES,S2 tox,Giardia killer,ATXN2 expr inh,uPA surface inh,HepG2 tox,TGFb inhibitor
Cc1ccccc1C(=O)Nc1ccc2nc(N3CCCCC3)cc(C)c2c1,?,·,-8%,·,-24%,11%
Oc1ccc(C2CCN(c3ccnc4ccccc34)CC2)cc1O,·,·,18%,·,·,·
COc1ccc(OC)c(-c2nnc3n2N=C(c2ccc(OC)c(OCC4CC4)c2)CS3)c1,?,40,?,?,-26%,7.9µM*
CCCCCCCCCNC(=O)[C@H](NC(=O)COc1ccccc1)[C@@H]1NC(C(=O)OC)C(C)(C)S1 (stereo partly drawn),?,4,9%,?,-6%,11µM*
Oc1ccc(NCc2ccccc2OCc2ccccc2F)cc1,?,-6,?,-11%,11µM*!,10µM*!
CCOC(=O)c1ccc(-c2c(-c3ccc(OC)cc3)oc(=O)c3cc(OC)c(OC)cc23)cc1F,i,2,1%,11%,1%,-2%
CCOc1cccc2sc(N(CCN(C)C)C(=O)c3cc4ccccc4cc3OC)nc12,?,0,20µM*,?,-53%,?
C=CCOc1ccc2c(=O)n(C)c3ccccc3c2c1,·,?,·,·,-6%,-7%
O=C(/C=C/c1ccccc1)NC(=S)NNC(=O)c1cccnc1,i,11,-7%,1%,-8%,14%
CC(CCc1ccccc1)NC(=O)c1ccccc1 (stereo not drawn),i,-1,3%,2%,1%,?
COc1cccc(S(=O)(=O)NCc2ccc(C(=O)Nc3cccc(Cl)c3)cc2)c1,?,-4,16µM*,4%,-3%,-14%
COc1ccc(C(CNC(=O)c2cccc(NS(=O)(=O)c3ccc(Br)cc3)c2)N(C)C)cc1 (stereo not drawn),i,14,-35%,-3%,7.1µM*,-19%
CC1=CC(C)(C)Nc2ccc(C)cc21,i,-22,-1%,4%,-6%,-5%
CC(C)C[C@H](NC(=O)c1nc[nH]c1C(=O)NC1CCN(C(=O)OC(C)(C)C)CC1)C(=O)OCc1ccccc1,?,-4,?,-15%,13µM*,?
O=C(CCCl)Nc1nc2c(s1)CCc1ccccc1-2,?,-26,?,-14%,10µM*,?
CCOC(=O)c1c(NC(=O)c2ccc(S(=O)(=O)N(CCOC)CCOC)cc2)sc2c1CC(C)(C)NC2(C)C,·,·,·,·,-61%,11µM*
CCN(CC)CCOC(=O)c1ccc(N)cc1Cl,i,·,·,·,·,·
COc1ccc(-c2nc(N3CCOCC3)nc3n[nH]c(N)c23)cc1,i,7,34%,-2%,-49%,11µM*
CCOC(=O)c1c(NC(=O)CC)sc(C(=O)N2CCCCC2)c1C,i,-1,-11%,-11%,-21%,-11%
CC(C)C(Cl)=NOC(=O)Nc1ccc(F)cc1,21µM*,-18,?,-12%,20µM*,-11%
O=C(CSc1ccc(Cl)cc1)c1ccco1,i,-3,8%,2%,-20%,-18%
O=C(CNCC1CCCCC1)Nc1ccc(OC(F)(F)F)cc1,i,-6,-10%,1%,-89%,16µM*
O=C(CCl)Nc1cccc(S(=O)(=O)NC2=NCCC2)c1,·,-3,·,?,14µM*,11µM*
Cc1ccccc1C(=O)N1CCN(c2ccc(NC(=O)c3cccnc3)cc2)CC1,i,-3,-15%,3%,-28%,-1%
Cc1ccccc1C(=O)Nc1ccc(C(=O)OCc2cc(=O)n3c4c(sc3n2)CCCC4)cc1,·,·,·,·,8.9µM*,11µM*
SMILES,S2 tox,Giardia killer,ATXN2 expr inh,uPA surface inh,HepG2 tox,TGFb inhibitor
O=C1CN(CCN2CC(=O)NC(=O)C2)CC(=O)N1,·,·,·,·,13%,-1%
CCOc1ccc(C(=O)C2CCN(CC(=O)Nc3ccccc3N3CCOCC3)CC2)cc1,i,2,?,9%,-13%,14µM*
COc1ccc(OCCN2CCC(C(=O)NC(c3ccccc3)c3ccc4ccccc4n3)CC2)cc1 (stereo not drawn),?,·,0%,·,6.3µM*,?
Cc1ccccc1S(=O)(=O)N1[C@@H](c2ccc(Br)cc2)C(C(=O)O)=CC[C@H]1c1ccc(Cl)cc1,?,13,-9%,-6%,-78%,18µM*
CC(C)(C)c1ccc(OCCn2c(CCNC(=O)C3CCCCC3)nc3ccccc32)cc1,·,4,·,·,-78%,20µM*
N=c1n(CCN2CCCCC2)c2ccccc2n1CC(O)c1cccc(Br)c1 (stereo not drawn),?,-16,?,-9%,-97%,-5%
Cc1ccc(N(C(=O)CCl)C(C(=O)NC2CCCCC2)c2cccnc2)cc1C (stereo not drawn),2.8µM*,11,3.2µM*,-9%,-26%,?
S=C(NCc1ccccc1)C(=S)NCc1ccccc1,?,-13,14%,1%,-11%,-5%
Cc1ccc(-c2cc(C(=O)N3N=C(C(F)F)CC3(O)C(F)F)c3ccccc3n2)cc1C (stereo not drawn),18µM*,12,?,-13%,20µM*,?
c1ccc(-c2cc(NCCN3CCCCC3)c3ccccc3n2)cc1,·,-11,28µM*,-15%,-35%,?
CCNC(=O)[C@@H]1CCCN1C(=O)[C@H](CCCN=C(N)N)NC(=O)[C@H](CC(C)C)NC(=O)CNC(=O)[C@H](Cc1ccc(O)cc1)NC(=O)[C@H](CO)NC(=O)[C@H](Cc1c[nH]c2ccccc12)NC(=O)[C@H](Cc1cnc[nH]1)NC(=O)[C@@H]1CCC(=O)N1,i,·,11%,·,·,·
CCCCSc1nc2c([nH]1)c(=S)n(C)c(=O)n2C,?,1,?,1%,-54%,5µM*
C=C1NN(CC#N)C(=O)N1c1ccc(OCc2ccccc2)cc1,·,·,·,·,-13%,7%
NC(=S)N=Nc1c(O)n(Cc2ccccc2)c2ccccc12,i,4,-13%,-4%,-38%,-14%
COc1cccc(OC)c1CN1CCC2(CCC(CNC(=O)c3ccccc3)O2)CC1 (stereo not drawn),i,·,·,·,·,·
COC(CNC(=O)c1cccnc1)OC,i,2,·,7%,-1%,-2%
CCc1cccc2c(CCO)c[nH]c12,i,·,17%,·,·,·
CCCCCC[C@@H](CCC)C(=O)O,i,·,-13%,·,·,·
Cc1ccc(NS(=O)(=O)c2ccc3nc(-c4ccccc4)[nH]c3c2)cc1Cl,?,·,?,·,16µM*,?
CCc1nnc(NC(=O)c2ccccc2NC(=O)C2CCN(C(=O)c3ccco3)CC2)s1,·,9,·,·,4%,1%
Cc1ccc(CN2CCc3nnc(C(NS(C)(=O)=O)C(C)C)n3CC2)cc1C (stereo not drawn),i,·,·,·,·,·
O=C1/C(=C/c2ccccc2O)SC(=S)N1Cc1cccnc1,16µM*,14,28µM*,?,-2%,?
O=C(NCC1CCC2(CCN(Cc3c[nH]c4ccccc34)CC2)O1)C1CCOCC1 (stereo not drawn),i,·,·,·,·,·
